Results: PubChem BioAssay (Tox21)
Values joined by “and” are separate entries in the source; they are usually repeats but may differ in a detail not shown here. Equal entries are not always repeated. Results filed as inconclusive are left out. Where a call stands in place of a potency, no number is given. A structure can be active in one record and inactive in another. Active and inactive are the calls of the source. Calls follow the shape of the dose curve; as a rule, active = well fitted cell-killing curve with a large enough effect in the repeat runs; inconclusive = weak or mixed curves, or effect the other way; inactive = no such curve, though single readings can be large or run the other way.
Potency is read from the fitted curve at half-maximal effect.

Test: qHTS assay to identify small molecule agonists of the farnesoid-X-receptor (FXR) signaling pathway - cell viability counter screen (AID 743218); also: nearly all actives have a fitted effect of over 45% in size
Conditions: FXR-bla HEK293T viability, CellTiter-Glo luminescence, 16 h; series mostly up to 62.6 µM
Text: U.S. Tox21 Program National Center for Advancing Translational Sciences [NCATS] NIH Chemical Genomics Center [NCGC] U.S. Environmental Protection Agency [EPA] National Institutes of Environmental Health Sciences [NIEHS] National Toxicology Program [NTP] U.S. Food and Drug Administration [FDA] Tox21 Assay Overview: The farnesoid-X-receptor (FXR), a nuclear hormone receptor, is highly expressed in liver, intestine, kidney and adrenal cortex. Natural ligands of FXR are the bile acids (Cholic acid, Chenodeoxy cholic acid etc). FXR is an important regulator of diverse metabolic pathways, including the bile acid homeostasis, lipid and glucose metabolisms. FXR regulates the expression of target genes by binding either as a monomer or as a heterodimer with the retinoid X receptor (RXR). Numerous studies have reported that FXR exerts protective function during cholestasis, diabetes, liver regeneration, and cancer. To identify compounds that activate FXR signaling, GeneBLAzer FXR-UAS-bla HEK 293T cell line (Invitrogen, Carlsbad, CA) containing a beta-lactamase reporter gene under the control of a UAS response element was used to screen the Tox21 10K compound library. The cytotoxicity of the Tox21 compound library against the FXR-bla cell line was tested in parallel by measuring the cell viability using CellTiter-Glo assay in the same wells.
Tox21 Assay Protocol Summary: FXR-bla cells were dispensed at 5000 cells/5uL/well in 1536-well black wall/clear bottom plates using a Multidrop Combi (Thermo Fisher Scientific, Waltham, MA) dispenser. After the assay plates were incubated at 37 C and 5% CO2 for 5 h, 23 nL of compounds dissolved in DMSO, positive controls or DMSO only was transferred to the assay plate by a Pintool station (Kalypsys, San Diego, CA). The assay plates were incubated at 37C for 16 h. After 1 uL of LiveBLAzerTM B/G FRET substrate was added using a Bioraptr Flying Reagent Dispenser (FRD) workstation (Beckman Coulter, Indianapolis, IN), the plates were incubated at room temperature for 2 h, and fluorescence intensity was measured by an Envision plate reader (PerkinElmer, Shelton, CT). For cell viability readout that measures cytotoxicity, 4uL/well of CellTiter-Glo reagent was added into the assay plates using a Bioraptr FRD. After 30 min incubation at room temperature, the luminescence intensity in the plates was measured using a ViewLux plate reader (PerkinElmer).
In the case of `CCOC(=O)[C@H](CCc1ccccc1)N[C@@H](C)C(=O)N1Cc2ccccc2C[C@H]1C(=O)O`, the Potency is reported as “inactive”. With `O=S(=O)(O)c1cc(S(=O)(=O)O)c2c(N=Nc3ccccc3)c(O)ccc2c1` the Potency was “inactive”. In the case of `CC(=O)CCc1ccccc1`, the Potency is reported as “inactive”. For `c1ccc2[nH]cnc2c1`, the Potency was “inactive”. With `CC(=O)Nc1ccc(C(=O)O)cc1` the Potency was “inactive”. In the case of `CC[Si](OC(C)=O)(OC(C)=O)OC(C)=O`, the Potency is reported as “inactive”. In the case of `CCCCCCOC(C)=O`, the Potency is reported as “inactive and 24.5 µM (active)”. In the case of `S=c1nc[nH]c2nc[nH]c12`, the Potency is reported as “inactive”. In the case of `CC1(C)O[C@@H]2C[C@H]3[C@@H]4C[C@H](F)C5=CC(=O)CC[C@]5(C)[C@H]4[C@@H](O)C[C@]3(C)[C@]2(C(=O)CO)O1`, the Potency is reported as “inactive”. For `CC1=C(/C=C/C(C)=C/C=C/C(C)=C/CO)C(C)(C)CCC1`, the Potency was “inactive”. In the case of `Nc1nc2ncc(CNc3ccc(C(=O)N[C@@H](CCC(=O)O)C(=O)O)cc3)nc2c(=O)[nH]1`, the Potency is reported as “inactive”. In the case of `Nc1c(S(=O)(=O)O)cc(Br)c2c1C(=O)c1ccccc1C2=O`, the Potency is reported as “inactive”. In the case of `CCCCC(CC)COC(=O)/C=C\C(=O)OCC(CC)CCCC` (stereo not given), the Potency is reported as “inactive”. With `CC(C)(C)C1CCC(O)CC1` (stereo not given) the Potency was “inactive”. With `CCCCC(CC)C(=O)OCCOCCOCCOC(=O)C(CC)CCCC` (stereo not given) the Potency was “inactive”. With `CCCCOCCOCCOC(=O)CCCCC(=O)OCCOCCOCCCC` the Potency was “inactive”. For `O=C(O)c1ccc([N+](=O)[O-])cc1`, the Potency was “inactive”. For `C=C1C2CCC(C2)C1(C)C` (stereo not given), the Potency was “inactive”. For `CN(C)c1cccc(O)c1`, the Potency was “inactive”. In the case of `Cc1cc(NS(=O)(=O)c2ccc(N)cc2)no1`, the Potency is reported as “inactive”. In the case of `CS(=O)(=O)Nc1ccc([N+](=O)[O-])cc1Oc1ccccc1`, the Potency is reported as “inactive”. For `C=C(C)C(=O)OCCCCCC`, the Potency was “inactive”. In the case of `O=C1CCCCC1`, the Potency is reported as “inactive”. For `Cn1c([N+](=O)[O-])cnc1COC(N)=O`, the Potency was “inactive”. In the case of `OC1CCCC1`, the Potency is reported as “inactive”. For `CC(=O)[C@@]1(O)CC[C@H]2[C@@H]3CCC4=CC(=O)CC[C@]4(C)[C@H]3CC[C@@]21C`, the Potency was “inactive”. With `O=[N+]([O-])C(CO)(CO)CO` the Potency was “inactive”. For `CC1Cc2ccccc2N1NC(=O)c1ccc(Cl)c(S(N)(=O)=O)c1` (stereo not given), the Potency was “inactive”. For `NCc1cccc(CN)c1`, the Potency was “inactive”. For `COC(=O)c1ccccc1O`, the Potency was “inactive”. For `O=C(c1ccc(O)cc1)c1ccc(O)cc1O`, the Potency was “inactive”. For `O=C1O[C@H](CO)[C@@H](O)[C@H](O)[C@H]1O`, the Potency was “inactive”. In the case of `CCC(C)C=O` (stereo not given), the Potency is reported as “inactive”. For `OCC1CCCO1` (stereo not given), the Potency was “inactive”. With `C[C@@H]1O[C@@H](OC[C@H]2O[C@@H](Oc3c(-c4ccc(O)c(O)c4)oc4cc(O)cc(O)c4c3=O)[C@H](O)[C@@H](O)[C@@H]2O)[C@H](O)[C@H](O)[C@H]1O` the Potency was “inactive”. For `Cc1cc(O)cc(C)c1Cl`, the Potency was “inactive”. With `CCCCCCCCCCCCOCC1CO1` (stereo not given) the Potency was “inactive”. In the case of `CCOC(=O)/C=C\C(=O)OCC`, the Potency is reported as “inactive”. For `C=C(C)C(=O)OCCCCCCCCCCCC`, the Potency was “inactive”. For `CC1(C)CC(N=C=O)CC(C)(CN=C=O)C1` (stereo not given), the Potency was “inactive”.
